# An excerpt weighted towards active compounds, which were near 1.3% of everything screened.
# SARS PLP yeast: SARS-CoV PLP inhibition in yeast; 0.19% of 330,000 active; S. cerevisiae expressing SARS-CoV PLpro, growth rescue; Potency, µM (doses to about 32.9 µM), without a hit: at the highest dose activity, positive = growth rescue, most hits filed as activators; calls by dose curve; note: 0% is about no effect; nearly all actives have a fitted effect of over 55% in size
# AMA1-RON2 inh: disrupts binding of P. falciparum AMA1 to RON2. AlphaScreen AMA1-biotinylated RON2 peptide binding. Potency, µM (series often up to 58.2 µM), for the others: top-dose activity change, negative = inhibition, hits mostly inhibitors. 0.2% of 360,000 active. AID 720542;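 note: 0% = vehicle wells and -100% = peptide control; nearly all actives have a fitted effect of over 45% in size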
#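 AMA1 (3D7) with his tag at 25 nM final met compounds first, then biotinylated RON2 peptide at 25 nM; detection used donor plus acceptor beads, 10 µg/mL apiece, read by AlphaScreen after 30 min at room temperature.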
# Vaccinia Venus: inhibitors of vaccinia virus (Venus reporter); Vaccinia virus Venus reporter expression, fluorescence; AID 720580; Potency, µM (doses to about 36.5 µM), inactives show top-dose activity change, negative = inhibition, most hits filed as inhibitors; 0.46% of 330,000 active; calls by dose curve; tested in A549 cells; note: % is set by controls: 0 for no effect and ±100 for the full control effect; nearly all actives have a fitted effect of over 30% in size
# AmpC inh detg: blocks E. coli AmpC beta-lactamase in detergent assay; AmpC hydrolysis of nitrocefin, absorbance 480 nm, 0.01% Triton; P00811; Potency, µM (top dose mostly 114 µM), without a hit: top-dose activity change, negative = inhibition, actives largely listed as inhibitors; 0.041% of 370,000 active; AID 485294;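 note: 0% = no-compound wells and -100% = no-enzyme wells; nearly all actives have a fitted effect of over 25% in size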
# Target sequence (P00811 whole entry, looked up): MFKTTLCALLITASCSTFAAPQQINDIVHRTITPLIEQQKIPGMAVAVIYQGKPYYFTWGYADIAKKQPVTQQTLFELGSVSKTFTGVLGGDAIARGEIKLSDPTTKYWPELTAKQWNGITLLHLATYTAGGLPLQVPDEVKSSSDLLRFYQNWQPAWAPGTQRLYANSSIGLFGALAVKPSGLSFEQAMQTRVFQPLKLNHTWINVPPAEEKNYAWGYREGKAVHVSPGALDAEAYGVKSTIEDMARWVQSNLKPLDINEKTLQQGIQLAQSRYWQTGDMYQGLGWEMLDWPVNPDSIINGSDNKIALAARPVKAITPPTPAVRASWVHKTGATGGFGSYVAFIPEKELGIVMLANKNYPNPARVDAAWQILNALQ
#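 20 mM phosphate pH 7.0 + 0.01% (detergent screen) or 0.0001% Triton X-100; 5.3 nM AmpC reagent; cpd preinc 15 min RT; nitrocefin (800 uM stock) to start; A480 q20 s × 4 min; Activity was normalised to no-enzyme and no-compound control wells.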
# AmpC inh no detg: inhibitors of E. coli AmpC beta-lactamase without detergent; 0.52% of 330,000 active; AmpC nitrocefin hydrolysis, absorbance 480 nm, 0.0001% Triton; Potency, µM (series often up to 57.1 µM), for the others: at the highest dose activity change, negative = inhibition, most hits filed as inhibitors; AID 485341;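 note: plate controls were no compound for no effect and no enzyme for full effect; nearly all actives have a fitted effect of over 20% in size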
#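 AmpC (5.3 nM in the dispensed reagent) in 20 mM phosphate pH 7.0 with 0.01% (detergent screen) or 0.0001% Triton X-100 was preincubated with compounds for 15 min at room temperature. Nitrocefin was then added from an 800 uM solution, and hydrolysis was followed at 480 nm.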
# VACV mCherry inh: vaccinia inhibition (mCherry reporter); Vaccinia virus mCherry reporter infection, fluorescence; Potency, µM (titrated, usually from 36.5 µM), inactives show at the top dose activity change, negative = inhibition, usual class: inhibitors; AID 720579; 0.63% of 310,000 active; calls by dose curve; tested in A549 cells; note: % is set by controls: 0 for no effect and ±100 for the full control effect; nearly all actives have a fitted effect of over 35% in size
# The depositor's hits bear a star; i = inactive; ? = inconclusive; · = not tested or not shown; [ ] = remark or other dose. Unless noted, calls come from the whole dose curve; as a rule, active = well fitted curve in the direction sought with a large enough effect; inconclusive = small, poorly fitted or top-dose-only effect, or another doubt; inactive = no such curve, though single readings can be large; an effect the other way counts as inactive or inconclusive. Potency is the fitted concentration of half-maximal effect.
SMILES,SARS PLP yeast,AMA1-RON2 inh,Vaccinia Venus,AmpC inh detg,AmpC inh no detg,VACV mCherry inh
CC(=O)c1ccc(NC(=O)Nc2ccc(S(=O)(=O)N3CCCC3)cc2)cc1,2%,-1%,-30%,-6%,14µM*,-19%
CN(C)c1ccc(CN(CC2CCCO2)C(=O)c2cc3ccccc3o2)cc1 (stereo not given),-3%,16µM*,-9%,0%,27%,i
CCN(CC)C(=O)[C@H]1C[C@H](CC(=O)NCC23CC4CC(CC(C4)C2)C3)C(=O)N2CCc3c([nH]c4cc(-c5ccco5)ccc34)[C@]12C,1%,0%,11µM*,·,-8%,?
CCc1ccc2c(c1)NC(c1ccc(C)cc1)=NC(c1cccs1)=N2,·,·,-15%,26%,·,2%
O=C(N/N=C/c1ccc([N+](=O)[O-])o1)c1ccncc1,3%,-9%,4%[7.34 µM],7%,-10%,i[7.34 µM]
O=C(CSCc1nc2ccccc2[nH]1)Nc1ccc2ccccc2c1,-1%,-3%,·,-4%,-52%,·
CCCc1cc(-c2n[nH]c(=S)n2C(C)c2ccccc2)cs1 (stereo not given),22µM*,58%,-15%,-3%,-31%,-20%
Cc1cc(OCC(=O)Nc2cccc(-c3nc4ccccc4o3)c2C)cc(C)c1Cl,·,·,-9%,·,·,-25%
COc1ccc(S(=O)(=O)N2CCOCC2)cc1NC(=O)c1ccccc1-c1ccc(C(F)(F)F)cc1,4%,3%,-9%,-4%,-14%,-21%
CCOC(=O)c1ccc(Nc2nc(=O)c3cccnc3s2)cc1,3%,-1%,1%,-7%,-22%,10µM*
COc1ccc(C[C@H](N)C(=O)N[C@H]2[C@@H](O)[C@H](n3cnc4c(N(C)C)ncnc43)O[C@@H]2CO)cc1,·,26%,1.6µM*,-8%,-11%,1.3µM*
CCS(=O)(=O)Nc1cc(C(=O)N2CCCN(C=O)CC2)c2c(c1)nc(-c1ccccc1)n2C,·,·,-15%,·,·,i
CCN(Cc1ccncc1)Cc1ccc2c(c1)CN(C(=O)c1cccc3c(C)c(C)[nH]c13)CCO2,·,·,6%,·,·,-3%
Cc1cccc(CNC(=O)c2cnn(-c3nccc(-c4cc5ccccc5o4)n3)c2C2CC2)n1,·,·,-11%,·,·,-21%
Cc1ccc(CSc2nc3ccncc3n2CC(=O)Nc2cc(C)cc(C)c2)cc1,8%,-2%,-17%,-7%,7.1µM*,10%
CCN(CC)CCCN=C1N[C@@H](c2cccc(F)c2)C(C(=O)OC)=C(C)N1Cc1ccccc1,1%,9%,28µM*,·,40%,?
Nc1c2c(nc3ccc(Br)cc13)N(c1ccccc1)CC2,?,-16%,-10%,0%,-39%,-1%
O=C(N/N=C/c1cc(Br)ccc1O)c1ccncc1,-1%,-77%,-24%,0%,-12%,?
Cc1ccc2ccc(C(Nc3cccc(C(F)(F)F)c3)c3cccnc3)c(O)c2n1 (stereo not given),10µM*,78%,-25%,-5%,2%,-11%
COc1ccccc1CCC(=O)N1CCOc2c(cc(-c3cnc4ccccc4c3)cc2OC)C1,·,·,-7%,·,·,-12%
COc1ccc(CNC(=O)C2CCCN2c2nc(C)c3ccccc3n2)cc1 (stereo not given),·,·,-1%,·,·,-10%
CN(Cc1ccccc1)S(=O)(=O)c1ccc2c(c1)n(C)c(=O)c(=O)n2C,-1%,-2%,·,-2%,-7%,·
CC(C)CS(=O)(=O)c1oc(-c2ccc(F)cc2)nc1S(=O)(=O)c1ccccc1,·,·,-12%[7.34 µM],-7%,·,-21%[7.34 µM]
O=C(CSc1nnc(-c2ccc(C(F)(F)F)cn2)s1)c1ccc(Cl)cc1,-1%,1%,-18%,2%,-12%,0%
CCN1CCN(CC(O)COCc2ccccc2)CC1 (stereo not given),7%,0%,-18%,-4%,-16%,·
SMILES,SARS PLP yeast,AMA1-RON2 inh,Vaccinia Venus,AmpC inh detg,AmpC inh no detg,VACV mCherry inh
Nc1ccc(-c2cc(NC=O)c3ncc(-c4cccc(C(F)(F)F)c4)n3c2)cn1,·,45%,11µM*,·,·,?
CC(=Nc1ccc(C)cc1)c1sc2ccccc2c1O,-25%,11%,-17%,1%,7.9µM*,-9%
Cc1ccc(NC(=O)Cc2ccc(Cl)cc2)cc1S(=O)(=O)N1CCCCCC1,3%[6.58 µM],13%,·,-8%,-25%,·
CC1CN(CCC(=O)NC(c2cccnc2)C(F)(F)F)Cc2cc(Cl)ccc2O1 (stereo not given),·,·,-10%,·,·,-10%
CCc1cc(C(=O)N2CCc3c([nH]c4ccccc34)C2c2ccc(OC)cc2F)no1 (stereo not given),1%,-26%,-16%,9%,89%,11µM*
COc1ccc(-c2nc3cc(C)ccc3cc2CN(C(=O)c2cc(C)nn2C)C2CC2)cc1OC,·,·,-17%,·,·,-14%
CCCCn1nc2cc(C(=O)NCC34CC5CC(CC(C5)C3)C4)ccc2c1OC,4%,4%,?,1%,1%,6.3µM*
COCCCNc1ncnc2sc(C(=O)N3CCCCC3)c(C)c12,·,·,0%,·,·,-9%
Cc1ccc(/C=C/C(=O)Nc2ccc([N+](=O)[O-])cc2)o1,2%,-6%,-25%,1%,-22%,?
COc1ccc(-c2csc(NC(=O)c3ccccc3NS(=O)(=O)c3ccc(C)cc3)n2)cc1,-40%,-22%,?,-5%,-23%,11µM*
Cc1ccc2nc(NNC(=O)c3ccc(S(=O)(=O)N4CCc5ccccc5C4)cc3)sc2c1,5µM*,56%,?,?,?,?
CCSc1nnc(NC(=O)C2CCCN(S(=O)(=O)c3cnc[nH]3)C2)s1 (stereo not given),11%,-1%,-4%,8%,45µM*,3%
CN1CCC(NC(=O)c2cccs2)CC1,9%,8%,-4%,2%,8.9µM*,4%
CN1CCCc2cc(/C=C/c3ccnc4ccccc34)ccc21,·,·,33%,·,·,-10%
NC(=O)c1ccsc1NC(=O)CSc1ccccc1F,17%,-3%,-8%,-4%,-45%,-2%
Cc1cnc(SCC2CCCO2)nc1C1CCCN(C(=O)C2=NNC(=O)CC2)C1 (stereo not given),·,·,-13%,·,·,-15%
Cc1cc(F)ccc1S(=O)(=O)Nc1ccccc1C(=O)NC1CCN(Cc2ccccc2)CC1,4%,-16%,10µM*,?,23%,?
CCCc1cc(=O)oc2c3c(c4c(c12)OC(C)(C)C=C4)OC(C)C(C)C3O (stereo not given),-4%,0%,?,?,38%,11µM*
CN(C)c1ccc(N=Nc2ccc(/C=C/c3ccnc4ccccc34)cc2)cc1,·,·,i,·,·,100%
